{
  "source": "PubChem BioAssay (NCI)",
  "note": "Values joined by “and” are separate entries in the source; they are usually repeats but may differ in a detail not shown here. Identical values can stand only once. Compounds without any hit were thinned out: in the full panel of roughly 79,000, 15% have a hit. Unmarked numbers belong to inactive results. Active and inactive are the calls of the source. Rule as the data show it: active = growth inhibition above about 70%; inactive = the rest.",
  "data": [
    {"experiment": "NCI Yeast Anticancer Drug Screen. Data for the bub3 strain (AID 167)", "conditions": "S. cerevisiae bub3 mutant strain, at 50.0 µM, hits give high values", "in_short": "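Whole-cell yeast assay. The mutant strain was incubated with compounds, and growth inhibition was determined by comparison with vehicle-treated cells.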", "values": [
      {"smiles": "CC(COC(=O)NCc1ccccc1)OC(N)=O", "note": "(stereo not given)", "growth inhibition": "1.15%"},
      {"smiles": "CC(C)(C)C1=C(Br)C(F)(C(C)(C)C)OP1(=O)c1ccccc1", "note": "(stereo not given)", "growth inhibition": "90% (active)"},
      {"smiles": "O=P(Nc1ccc(Cl)cc1)(Oc1ccccc1)N(CCCl)CCCl", "note": "(stereo not given)", "growth inhibition": "-7.95%"},
      {"smiles": "COc1ccc2c(c1OC)CC(N)C2O", "note": "(stereo not given)", "growth inhibition": "15.2%"},
      {"smiles": "CN1CCc2ccc(O)cc2C1", "growth inhibition": "15.7%"},
      {"smiles": "O=C(Cc1ccccc1)OC1CCCC1", "growth inhibition": "-3.3%"},
      {"smiles": "O=C1NC2(CCCCC2)C(=O)N1CCCCCN(CCCl)CCCl", "growth inhibition": "-9.75%"},
      {"smiles": "Nc1cc(S(=O)(=O)F)ccc1Cl", "growth inhibition": "22.9%"},
      {"smiles": "CCC(CO)N=Cc1ccccc1O.CCC(CO)N=Cc1ccccc1O.[Ni]", "note": "(stereo not given)", "growth inhibition": "8.7%"},
      {"smiles": "CS(=O)(=O)OC1C2CC(C1OS(C)(=O)=O)C(c1ccccc1)C2C(=O)O", "note": "(stereo not given)", "growth inhibition": "-1.85%"},
      {"smiles": "CC(C)(C)C1=C(Br)C(OC(=O)C(F)(F)F)(C(C)(C)C)OP1(=O)c1ccccc1", "note": "(stereo not given)", "growth inhibition": "-10.3%"},
      {"smiles": "O=C(Cl)c1cc([N+](=O)[O-])cc([N+](=O)[O-])c1", "growth inhibition": "-1.6%"},
      {"smiles": "COc1ccc(CCN(C)Cc2cccc(OC)c2OC)cc1OC", "growth inhibition": "-16.1%"},
      {"smiles": "O=C1C2CCN(CC2)C1Cc1ccccc1", "note": "(stereo not given)", "growth inhibition": "-18.3% and -2.8%"},
      {"smiles": "C#CC1(O)CCC(C(C)(C)C)CC1", "note": "(stereo not given)", "growth inhibition": "9.05% and 10.4% and -10.2%"},
      {"smiles": "CC(C)OC(=S)S.[Cu+2]", "growth inhibition": "-15.2%"},
      {"smiles": "NC(N)=NCCCCCCCCCCN=C(N)N", "growth inhibition": "-2.35%"},
      {"smiles": "OC(c1ccccc1)C(NC1CCCCC1)c1ccccc1", "note": "(stereo not given)", "growth inhibition": "-6.3%"},
      {"smiles": "C1CC[N-]CC1.CC(=N\\O)/C(C)=N/O.CC(=N\\O)/C(C)=N/O.C[C-]=O.[Co+2]", "growth inhibition": "19%"},
      {"smiles": "O=[As](O)(O)c1cc(N=Nc2ccc(-c3ccc(N=Nc4cc([As](=O)(O)O)c(O)cc4O)cc3)cc2)c(O)cc1O", "growth inhibition": "-4.2%"},
      {"smiles": "O=C(CF)NCCCl", "growth inhibition": "9.65%"},
      {"smiles": "O=CC=O", "growth inhibition": "33.9%"},
      {"smiles": "Nc1ccc([N+](=O)[O-])cc1Cl", "growth inhibition": "12.9%"},
      {"smiles": "CN1CCN(C(=O)Cc2c[nH]c3ccccc23)CC1", "growth inhibition": "9.35%"},
      {"smiles": "CS(=O)(=O)CS(=O)(=O)OCCF", "growth inhibition": "-29%"}
    ]},
    {"experiment": "NCI Yeast Anticancer Drug Screen. Data for the mlh1 rad18 strain (AID 175)", "conditions": "S. cerevisiae mlh1 rad18 strain growth inhibition; at 50.0 µM; hits give high values", "in_short": "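Read-out is yeast growth inhibition, calculated against vehicle-only controls. The compound was applied to a strain engineered with DNA damage repair alterations.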", "values": [
      {"smiles": "O=[N+]([O-])CCCCl", "growth inhibition": "2.35%"},
      {"smiles": "CCCC(C)c1ccc(SOO)cc1.[Fe]", "note": "(stereo not given)", "growth inhibition": "-6.6%"},
      {"smiles": "CC1(C)N=C(N)N=C(N)N1c1ccc(CCc2ccc(Cl)c(S(=O)(=O)F)c2)c(Cl)c1", "growth inhibition": "99.7% (active)"},
      {"smiles": "CCN(CC)C(=S)SC1C(=O)NC(=O)NC1=O", "growth inhibition": "16.1%"},
      {"smiles": "C=C(C)[C@H]1CN[C@H](C(=O)O)[C@H]1CC(=O)O", "growth inhibition": "5.05%"},
      {"smiles": "CC(C)=CC(=O)N(C)C1C2CN3CCC(O2)C13", "note": "(stereo not given)", "growth inhibition": "21.6%"},
      {"smiles": "Nc1ccc([N+](=O)[O-])cc1[N+](=O)[O-]", "growth inhibition": "11%"},
      {"smiles": "CC1C(C(=O)c2ccc(-c3ccccc3)cc2)N1C(C)(C)C", "note": "(stereo not given)", "growth inhibition": "-11.8%"},
      {"smiles": "[Se]c1nc(N2CCOCC2)ncc1-c1ccccc1", "growth inhibition": "9%"},
      {"smiles": "CCCCCCC[CH2][Sn][CH2]CCCCCCC.Nc1ncnc2c1ncn2C1OC(CO)C2[OH+][OH+]C21", "note": "(stereo not given)", "growth inhibition": "11.8%"},
      {"smiles": "CO/N=C1\\CC(C)N2C(=O)C(C(C)C)NC(=O)C(NC(=O)c3c4nc5c(C(=O)NC6C(=O)NC(C(C)C)C(=O)N7C(C)CC(O)C7C(=O)N(C)CC(=O)N(C)C(C(C)C)C(=O)OC6C)ccc(C)c5oc-4c(C)c(=O)c3N)C(CO)OC(=O)C(C)N(C)C(=O)CN(C)C(=O)C12", "note": "(stereo not given)", "growth inhibition": "8.45%"},
      {"smiles": "O=P(Oc1ccccc1)(Oc1ccccc1)N(CCCl)CCCl", "growth inhibition": "-37.6%"},
      {"smiles": "O=C(O)C1C2C=Cc3ccccc3C21", "note": "(stereo not given)", "growth inhibition": "6.45%"},
      {"smiles": "CC(NC1=NCCO1)c1ccco1", "note": "(stereo not given)", "growth inhibition": "-75.8%"},
      {"smiles": "CCOP(=O)(CSCCC1(C)NC(=O)NC1=O)OCC", "note": "(stereo not given)", "growth inhibition": "7.45%"},
      {"smiles": "CC(COC(=O)NCc1ccccc1)OC(N)=O", "note": "(stereo not given)", "growth inhibition": "-11.4%"},
      {"smiles": "CC(C)(C)C1=C(Br)C(F)(C(C)(C)C)OP1(=O)c1ccccc1", "note": "(stereo not given)", "growth inhibition": "91.6% (active)"},
      {"smiles": "O=P(Nc1ccc(Cl)cc1)(Oc1ccccc1)N(CCCl)CCCl", "note": "(stereo not given)", "growth inhibition": "0.9%"},
      {"smiles": "COc1ccc2c(c1OC)CC(N)C2O", "note": "(stereo not given)", "growth inhibition": "3.25%"},
      {"smiles": "CN1CCc2ccc(O)cc2C1", "growth inhibition": "10.6%"},
      {"smiles": "O=C(Cc1ccccc1)OC1CCCC1", "growth inhibition": "19%"},
      {"smiles": "O=C1NC2(CCCCC2)C(=O)N1CCCCCN(CCCl)CCCl", "growth inhibition": "-0.3%"},
      {"smiles": "Nc1cc(S(=O)(=O)F)ccc1Cl", "growth inhibition": "23.6%"},
      {"smiles": "CCC(CO)N=Cc1ccccc1O.CCC(CO)N=Cc1ccccc1O.[Ni]", "note": "(stereo not given)", "growth inhibition": "25.5%"},
      {"smiles": "CS(=O)(=O)OC1C2CC(C1OS(C)(=O)=O)C(c1ccccc1)C2C(=O)O", "note": "(stereo not given)", "growth inhibition": "34.2%"},
      {"smiles": "CC(C)(C)C1=C(Br)C(OC(=O)C(F)(F)F)(C(C)(C)C)OP1(=O)c1ccccc1", "note": "(stereo not given)", "growth inhibition": "-7.2%"},
      {"smiles": "O=C(Cl)c1cc([N+](=O)[O-])cc([N+](=O)[O-])c1", "growth inhibition": "46.6%"},
      {"smiles": "COc1ccc(CCN(C)Cc2cccc(OC)c2OC)cc1OC", "growth inhibition": "-2.1%"},
      {"smiles": "O=C1C2CCN(CC2)C1Cc1ccccc1", "note": "(stereo not given)", "growth inhibition": "-15.4% and 2.95%"},
      {"smiles": "C#CC1(O)CCC(C(C)(C)C)CC1", "note": "(stereo not given)", "growth inhibition": "-17.9% and -4.15% and 10.8%"},
      {"smiles": "CC(C)OC(=S)S.[Cu+2]", "growth inhibition": "2.4%"},
      {"smiles": "NC(N)=NCCCCCCCCCCN=C(N)N", "growth inhibition": "-10.3%"},
      {"smiles": "OC(c1ccccc1)C(NC1CCCCC1)c1ccccc1", "note": "(stereo not given)", "growth inhibition": "-56%"},
      {"smiles": "C1CC[N-]CC1.CC(=N\\O)/C(C)=N/O.CC(=N\\O)/C(C)=N/O.C[C-]=O.[Co+2]", "growth inhibition": "14.4%"},
      {"smiles": "O=[As](O)(O)c1cc(N=Nc2ccc(-c3ccc(N=Nc4cc([As](=O)(O)O)c(O)cc4O)cc3)cc2)c(O)cc1O", "growth inhibition": "25.4%"},
      {"smiles": "O=C(CF)NCCCl", "growth inhibition": "1.45%"},
      {"smiles": "O=CC=O", "growth inhibition": "28.4%"},
      {"smiles": "Nc1ccc([N+](=O)[O-])cc1Cl", "growth inhibition": "34%"},
      {"smiles": "CN1CCN(C(=O)Cc2c[nH]c3ccccc23)CC1", "growth inhibition": "15.7%"},
      {"smiles": "CS(=O)(=O)CS(=O)(=O)OCCF", "growth inhibition": "-33.2%"}
    ]}
  ]
}
